Dicer processing – inhibitors of human Dicer processing of pre-microRNA. cat-ELCCA pre-miR-21 Dicer processing, chemiluminescence; active compounds read high. z-score at 25 µM. AID 1347074. 47,000 tested, 6% active. Q9UPY3; in the data active = z-score above about 3, passing the limit was not always enough;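 note: higher signal means more uncleaved substrate so more Dicer inhibition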
Large screens that a line does not name were inactive. This is one part of a sample in which hits are shown more often than they occur.

Cc1cc(C)nc(SCC(=O)Nc2ncccn2)n1	none
CCOC(=O)c1[nH]c(C)c(S(=O)(=O)NC2CCCCNC2=O)c1C (stereo not drawn)	none
COc1ccc(OCc2nnc3n2N=C(c2ccc(C)cc2)CS3)cc1	none
O=C1c2ccccc2C(=O)N1Cc1cccnc1	none
COc1ccc(-c2cc(C(F)(F)F)n3nc(-c4ccc(Cl)cc4)cc3n2)cc1	none
Cc1cccc2c1N(C(C)C)C(=O)C2=O	none
Cc1cc(C)c2c(N)c(C(=O)O)sc2n1	none
COc1ccc(C2C3C(=O)N(Cc4ccccc4)C(=O)C3ON2c2ccccc2)cc1 (stereo not drawn)	none
O=C(c1cnn2c(C(F)F)cc(-c3ccccc3)nc12)N1CCCc2ccccc21	none
COc1cccc2c1OC(c1ccncc1)N1N=C(c3ccccc3O)CC21 (stereo not drawn)	none
O=S(=O)(CS(=O)(=O)Oc1cccc(Br)c1)Oc1cccc(Br)c1	none
O=C(NC(=O)N1CCCCC1)c1ccc(F)cc1F	none
O=C(OCCS(=O)(=O)c1ccccn1)c1ccccc1	none
NNC(=O)CNc1cccc([N+](=O)[O-])c1	none
CCOC(=O)C1CC(=O)C(C(=O)OCC)CC1=O (stereo not drawn)	none
Cc1ccc2nc(Cc3ccc4nc(N)sc4c3)oc2c1	Dicer processing 4.7
O=C(O)c1[nH]c2ccc([N+](=O)[O-])cc2c1-c1ccccc1	none
O=C(Nc1ccc2oc(-c3cccc4ccccc34)nc2c1)c1ccc([N+](=O)[O-])o1	none
NC(=S)Nc1ccc(C(F)(F)F)cc1	none
CC(C)(C)SCCNC(=O)C(C)(C)S(=O)(=O)c1ccc(C(F)(F)F)cn1	none
CCOC(=O)c1nnn(-c2cc(Cl)cc(Cl)c2)c1Sc1ccc(C)cc1	none
Cc1nc(-c2cccs2)sc1C(=O)NNC(=O)Nc1ccc(Cl)cc1	none
COC(=O)c1ccc(S(=O)(=O)N2CCC(O)CC2)n1C	none
Cc1ccc(NC(=S)/N=C(\N)C(C)C)cc1	none
CCOC(=O)c1cnc2c(-c3ccccc3)c(C(F)(F)F)sc2c1N1CCCC1	none
CCCNC(=O)c1nn2c(C(F)(F)F)cc(-c3cccs3)nc2c1Cl	none
N#Cc1ncc(C(F)(F)F)cc1Oc1ccc(Cl)cc1	none
COC(=O)c1c(C)oc2ccc(OC(=O)c3c(C)oc4ccc(OC(C)=O)cc34)cc12	none
COCCOC(=O)C1=C(C)NC2=C(C(=O)CC(C)(C)C2)C1c1ccc(C(C)C)cc1 (stereo not drawn)	none
O=C(Nc1ccc2c(c1)OCCO2)c1cc2ccccc2o1	none
Cc1ccc(-c2c3c(nc4ncnn24)-c2ccccc2C3=O)cc1	none
Cc1csc2ncnc(N/N=C/c3ccccc3Cl)c12	none
N#C/C(C(N)=O)=C1/SC=C(c2ccccc2)N1Cc1ccccc1	none
CNS(=O)(=O)c1cc(-c2nnc3c4ccccc4c(C)nn23)ccc1OC	none
CCc1nc(-c2ccc(-c3ccc(C)cc3)nc2OC)no1	none
O=C(Nc1cc(C(F)(F)F)cc(C(F)(F)F)c1)Nc1cc2ccccc2s1	Dicer processing 3
COc1ccc(CN2CCN(Cc3ccc4c(c3)OCO4)CC2)c2ccccc12	none
O=C(CSc1ccc(Cl)cc1[N+](=O)[O-])Nc1ccc(F)cc1F	none
CC(=O)c1ccc(NC(=O)CN2CCN(CC(=O)Nc3ccc(C(C)=O)cc3)CC2)cc1	none
O=S(=O)(c1ccc(-c2noc(-c3ccccc3)n2)cc1)N1CCOCC1	Dicer processing 3.32
Nc1cc(=O)[nH]n1C1CCN(c2ccccc2)CC1	Dicer processing 3.2
COC(=O)c1cc(-c2nc(C)cs2)c(SC)s1	none
CCC(C)NC(=O)c1cnn2c1NC(c1ccc(Br)cc1)CC2C(F)(F)F (stereo not drawn)	none
CCCOC(=O)C1=C(C)NC2=C(C(=O)CC(c3cccs3)C2)C1c1ccc(F)cc1 (stereo not drawn)	none
O=C(O)c1ccccc1C(=O)c1ccc(F)cc1	Dicer processing 3.1
O=[N+]([O-])c1c(Nc2ccc(Br)cc2)n[nH]c1-c1nnco1	none
CCOC(=O)c1s/c(=N/N=C(C)C)n(C)c1C	none
Cc1ccc(/C(O)=C2/C(=O)C(=O)N(CCN(C)C)C23C(=O)N(C)c2ccccc23)cc1F (stereo not drawn)	none
COc1cccc(CNc2cnc3ccccc3c2)c1O	Dicer processing 4.46
O=C(O)CSC1(SCC(=O)O)CCCCC1	none
CC(C)(C)NC(=S)N/N=C/c1coc2c(Cl)cc(Cl)cc2c1=O	Dicer processing 4.8
C=CC(=O)N1CN(C(=O)C=C)CN(C(=O)C=C)C1	none
CO[C@H]1O[C@H](CO)[C@@H](OC(C)=O)[C@H](OC(C)=O)[C@H]1OC(C)=O	none
CC(=O)c1ccc(N2CCN(S(=O)(=O)c3ccc(S(=O)(=O)c4ccccc4)s3)CC2)cc1	none
Cc1ccc(S(=O)(=O)Oc2c(Cc3ccccc3)c(=O)n(C)c3ccccc23)cc1	Dicer processing 3.8
COc1ccc(-c2cc(-c3cc(OC)ccc3O)[nH]n2)cc1	Dicer processing 8.1
CCOC(=O)c1sc2c(c1O)c(=O)n(-c1ccccc1)c(=S)n2-c1ccccc1	none
COc1ccc(OC)c(C2NC(c3cc(OC)ccc3OC)C(C)C(C)(O)C2C)c1 (stereo not drawn)	none
CCOC(=O)C1=C(C)NC2=C(C(=O)CC(c3cccs3)C2)C1c1ccsc1 (stereo not drawn)	none
c1ccc(-c2nc(-c3cccnc3)n[nH]2)nc1	none
CCc1ccc(C2C(C#N)=C(C)NC3=C2C(=O)CCC3)cc1 (stereo not drawn)	none
CCOC(=O)C(=CNNC(=O)CCc1ccc(O)cc1)C(=O)OCC	none
CSc1sc(C(=O)NC(C)(C)C)c(-c2ccc(Cl)cc2)c1C#N	none
Cc1ccc(S(=O)(=O)Nc2cc(Cl)c3oc(=O)sc3c2)cc1	Dicer processing 11
O=C1c2ccccc2C(=O)N1CNc1ccccc1Oc1ccc(Cl)cc1Cl	none
CSc1nnc(SC)n1CCNC(=O)c1cccc(Cl)c1	none
CC12c3ccccc3C(c3ccccc31)C1C(=O)N(c3ccccc3)C(=O)C12 (stereo not drawn)	none
O=C(COc1ccccc1SCc1ccc(Cl)cc1)NNC(=O)c1ccccc1Cl	none
Cc1ccc(S(=O)(=O)C(CC(=O)c2ccc(F)cc2)c2ccco2)cc1 (stereo not drawn)	Dicer processing 3.2
O=C(CSc1nnc2ccccn12)Nc1nc(-c2ccc(Cl)cc2)ns1	none
C/C(=N\NC1=NCCCN1)c1ccc(C)cc1	none
CC1(C)OC(=O)C2(C(=O)O1)C1C3C4CC5C6C4C1C6C2C53 (stereo not drawn)	none
CC(C)n1cc(C(N)=S)c(=O)n(Cc2ccccc2)c1=O	none
CNC(=S)NNC(=O)C(CCSC)NC(=O)c1ccc(C(F)(F)F)cc1 (stereo not drawn)	none
Cc1ccc(C)c(S(=O)(=O)Nc2cc(Cl)c3oc(=O)sc3c2)c1	Dicer processing 11.8
COc1cccc(NC(=O)NCCN2CCN=C2C)c1	none
O=C(O)CNC(=O)/C=C/c1ccccc1	none
O=S(=O)(Oc1ccccc1)c1cc(Br)c(Br)s1	none
CCOc1ccccc1C1C(C(=O)OCC2CCCO2)=C(C)NC2=C1C(=O)CCC2 (stereo not drawn)	none
CCOc1ccc(C2Oc3ccc(Cl)cc3C3CC(c4ccco4)=NN32)cc1 (stereo not drawn)	Dicer processing 3.8
COc1ccc(OC2C(=O)N(CCc3ccc(Cl)cc3)C2c2ccc3c(c2)OCO3)cc1 (stereo not drawn)	Dicer processing 4.9
COCCCNC(=S)NNC(=S)Nc1ccccc1	Dicer processing 3.6
CCN(C(=S)Nc1c(C)cccc1Cl)c1ccccc1	none
Cc1ccc(C2c3c(n(C)c(=O)n(C)c3=O)N=C3c4ccccc4C(=O)C32)cc1Cl (stereo not drawn)	none
